Compound activity from PubChem.
Hits are enriched below; roughly 10% of the tested compounds scored in any of these assays.
L3MBTL1 inh = L3MBTL1 (human) inhibition. Q9Y468. AlphaScreen L3MBTL1–H3K9me1 peptide binding. Potency, µM (titrated, usually from 57.1 µM), for the others: at the highest dose activity, negative = inhibition, usual class: inhibitors. 230,000 compounds, 0.66% hits. AID 485360; further: on the % scale 0 is the no-effect control and ±100 the full control effect; nearly all actives have a fitted effect of over 60% in size
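First, the protein-peptide complex forms for 30 min at room temperature (L3MBTL1 50 nM, biotinylated H3K9me1 peptide 75 nM). Next, compounds are pin-transferred and incubated 30 min. Finally, AlphaScreen beads are added and read after 30 min.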
G9a inh = blocks human histone lysine methyltransferase G9a | Q96KQ7 | G9a H3K9 monomethylation, AlphaScreen, 2 h | Potency, µM (series often up to 102 µM), without a hit: at the highest dose activity, negative = inhibition, usual class: inhibitors | 350,000 compounds, 8.8% hits | AID 504332; further: on the % scale 0 is the no-effect control and ±100 the full control effect; nearly all actives have a fitted effect of over 75% in size
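Quantitative HTS format: methyltransferase activity on a biotin-tagged H3K9 peptide is measured by AlphaScreen, using a rabbit anti-monomethyl-H3K9 antibody with streptavidin donor and anti-IgG acceptor beads. Final levels are 20 nM enzyme, 500 nM peptide, 20 uM SAM; 2 h RT.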
GLS inhibitor = blocks human kidney-isoform glutaminase activity | O94925 | GLS enzymatic activity, qHTS titration | AID 624170 | Potency, µM (top dose mostly 45.5 µM), for inactives: at the top dose activity change, negative = inhibition, usual class: inhibitors | 410,000 compounds, 0.21% hits; further: on the % scale 0 is the no-effect control and ±100 the full control effect
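Human kidney-isoform GLS in 45 mM KH2PO4 pH 8.2, 0.02% Tween-20, with compound, started with 1mM L-Glutamine (added stock). Glutamate oxidase/HRP/Amplex red coupled fluorescence read at start and after 30 min at RT.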
BAZ2B block = BAZ2B (human) inhibition | Q9UIF8 | AlphaScreen BAZ2B-H3K14Ac peptide displacement | Potency, µM (series often up to 114 µM), inactives show at the top dose activity change, negative = inhibition, usual class: inhibitors | 360,000 compounds, 4.4% hits | AID 504333; further: on the % scale 0 is the no-effect control and ±100 the full control effect; nearly all actives have a fitted effect of over 60% in size
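Multi-concentration screen (max 110 uM) measuring displacement of acetylated histone H3 peptide from BAZ2B by AlphaScreen, using 50 nM protein, 50 nM peptide and 10 ug/mL streptavidin donor plus Ni-chelate acceptor beads.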
JMJD2A Tudor inh = JMJD2A Tudor domain (human) inhibition; O75164; AlphaScreen JMJD2A-Tudor / H3K4me3 peptide binding; Potency, µM (titrated, usually from 114 µM), inactives show at the top dose activity change, negative = inhibition, most hits filed as inhibitors; 390,000 compounds, 4.4% hits; AID 504339; further: on the % scale 0 is the no-effect control and ±100 the full control effect; nearly all actives have a fitted effect of over 50% in size
HP1b chromo inh = inhibitors of HP1-beta chromodomain binding to methylated histone tails. P83916. AlphaScreen HP1-beta / biotin-H3K9me3 peptide binding. Potency, µM (series often up to 114 µM), for inactives: at the highest dose activity change, negative = inhibition, hits mostly inhibitors. 390,000 compounds, 0.56% hits; further: nearly all actives have a fitted effect of over 70% in size
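AlphaScreen: HP1-beta (50 nM) preformed 30 min with biotin-H3(1-18)K9me3 peptide (50 nM) in PBS pH 7.4, 0.01% Tween-20. Compound added for 30 min at RT, then streptavidin donor/nickel chelate acceptor beads (10 ug/mL) for 30 min.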
Active calls of the source: *; ? = inconclusive; . = no result given; [ ] = another dose, or the depositor's remark. The call rests on the fitted dose curve; in most records, active means well fitted curve in the direction sought with a large enough effect; inconclusive means small, poorly fitted or top-dose-only effect, or another doubt; inactive means no such curve, though single readings can be large; an effect the other way counts as inactive or inconclusive. Potency means the concentration at half of the fitted maximal effect.

SMILES | L3MBTL1 inh | G9a inh | GLS inhibitor | BAZ2B block | JMJD2A Tudor inh | HP1b chromo inh
Cc1ccc(Nc2nc(N/N=C/c3c[nH]c4ccccc34)nc(N3CCOCC3)n2)cc1 | -24% | ? | -3% | 45µM* | 45µM* | -36%
O=C(O)c1cc(S(=O)(=O)Nc2ccc(N3CCCCC3)cc2)ccc1Cl | . | -18%[59 µM] | 1% | -32% | -30% | 10%
COc1cc(/C=C2\SC(=S)N(N3CCOCC3)C2=O)ccc1O | . | 20%[59 µM] | 1% | -4% | -20% | 136%
CCc1cccc(C)c1NC(=O)c1cc(S(=O)(=O)N2CCOCC2)cn1C | . | ? | -6% | -3% | -8% | 40%
CCOC(=O)c1c(NC(=O)CSc2nc3ccccc3[nH]2)sc2c1CC(C)(C)NC2(C)C | -7% | 40µM* | 4% | -6% | -33% | -3%
Cc1cc(C)c(OCC(=O)N(Cc2ccc(N(C)C)cc2)CC2CCCO2)c(C)c1 (stereo not given) | . | 13µM* | 16% | 28µM* | 40µM* | ?
CCNc1ncc2nc(-c3ccc(Cl)cc3)c(=O)n(Cc3ccc(F)cc3)c2n1 | . | 12%[0.501 µM] | . | . | . | .
Cc1ccc(C2N(c3nccs3)C(=O)C3CCCN32)cc1 (stereo not given) | 2% | 13µM* | 0% | ? | 20µM* | 14%
Cc1ccc(CN(C(=O)c2ccc(C(C)(C)C)cc2)c2ccccn2)o1 | . | 3%[59 µM] | 7% | -2% | -22% | 27%
Cc1ccc(N2C(=O)C(F)(F)C2c2ccccc2)cc1 (stereo not given) | . | 66% | -4% | 125% | 43% | 88%
OCc1ccc(O)c2ncccc12 | 18µM* | 1%[0.501 µM] | 10% | 1.4µM* | 40µM* | 21%
OC(COCC1COc2ccccc2O1)CN1CCN(c2ccccc2)CC1 (stereo not given) | 0% | 36%[0.501 µM] | 25% | 79µM* | ? | -5%
O=C(Nc1ccccc1N1CCCC1)c1cccc(F)c1 | . | 35µM* | 3% | ? | -16% | 26%
Cc1cccc(-n2c(O)c(C=Nc3ccccc3O)c3ccccc3c2=O)n1 | -12% | 23% | -18% | -25% | -19% | -12%
CC(=O)c1cccc(-n2c(CCC(=O)O)ccc2-c2ccccc2)c1 | . | 40µM* | -6% | -24% | -19% | 16%
COc1ccc(C(=O)CCN2CCCC(C)C2)cc1 (stereo not given) | . | 25µM* | 0% | -3% | -5% | 29%
O=C(c1cccs1)N1CCCc2cc(NS(=O)(=O)c3cc(F)ccc3F)ccc21 | . | 3%[59 µM] | 4% | ? | -21% | 20%
COc1ccc(OC)c2c1nc1n2CCS1 | 1% | 1.8µM* | 2% | -22% | -8% | ?
O=C(Cn1c2[n+](c3ccc(C(F)(F)F)cc31)CCCCC2)Nc1ccc(Br)cc1 | . | 35µM* | -6% | ? | -4% | 38%
CCOC(=O)c1sc2nc3c(SCCC(=O)O)cc(C(=O)c4cc(OC)ccc4O)cn3c(=O)c2c1C | ? | 11µM* | 5.6µM* | 35µM* | 14µM* | -12%
COc1ccccc1Nc1nc(-c2c(C)[nH]c3ccccc23)cs1 | -8% | 14µM* | -1% | 40µM* | 50µM* | ?
C(/C=C/c1ccccc1)=N/N1CCN(c2ccccc2)CC1 | -1% | ? | 3% | -7% | -24% | -5%
OC(COc1ccccc1Cl)CN1CCN(CC(O)COc2ccccc2Cl)CC1 (stereo not given) | -8% | -45%[59 µM] | 14% | -32% | -14% | -23%
CC(C)CCN1NC2(CCCC(C)C2)NC1=S (stereo not given) | 1% | 22µM* | -2% | -17% | -5% | 34%
O=C(CCCn1c(=O)[nH]c2ccccc2c1=O)Nc1ccc(F)cc1 | . | -32% | -18% | -18% | -2% | 40%
